The results in this text go back to PubChem BioAssay (EPA / NIEHS).

Records with an inconclusive call do not appear. Calls of active or inactive are those of the source. The calls were made as follows: active = hit-call score of the fitted dose curve at least 0.9, where 1 is the maximum; inconclusive = response in the unintended direction; inactive = score below 0.9.

A word on the AC50: it is the concentration at which the activity in the assay is half-maximal.

Sequence of sheep Cyclooxygenase-1 (Cox1), PTGS1 (gene 443551) (P05979 whole entry, looked up): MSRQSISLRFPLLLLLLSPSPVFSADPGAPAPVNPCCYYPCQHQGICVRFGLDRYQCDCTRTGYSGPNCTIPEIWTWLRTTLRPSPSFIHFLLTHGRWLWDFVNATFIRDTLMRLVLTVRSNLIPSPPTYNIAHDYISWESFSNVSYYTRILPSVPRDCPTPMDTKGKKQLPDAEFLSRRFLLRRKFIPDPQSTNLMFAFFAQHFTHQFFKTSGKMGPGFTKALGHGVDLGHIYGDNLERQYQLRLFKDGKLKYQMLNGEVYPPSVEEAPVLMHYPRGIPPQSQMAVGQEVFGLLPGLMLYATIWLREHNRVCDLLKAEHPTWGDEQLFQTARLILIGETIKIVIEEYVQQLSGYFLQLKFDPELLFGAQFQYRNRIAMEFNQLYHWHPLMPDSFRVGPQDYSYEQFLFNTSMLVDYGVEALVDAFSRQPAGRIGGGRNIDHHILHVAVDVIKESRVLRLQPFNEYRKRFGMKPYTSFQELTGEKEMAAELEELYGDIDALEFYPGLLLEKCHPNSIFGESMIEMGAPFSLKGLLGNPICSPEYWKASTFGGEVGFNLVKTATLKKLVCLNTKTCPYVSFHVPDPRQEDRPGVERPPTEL

This assay concerns the target sheep Cyclooxygenase-1 (Cox1), PTGS1 (gene 443551) (UniProt P05979). In words: NVS_ENZ_oCOX1: NovaScreen (NVS) Enzymatic Assay for sheep Cyclooxygenase-1 (Cox1) (AID 2283239).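 Also: actives reduce cyclooxygenase activity so potencies are for inhibitors.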 As for the experimental part:
NVS_ENZ_oCOX1 is a biochemical, single-readout assay that uses extracted gene-proteins from Ovine seminal vesicles in a tissue-based cell-free assay. Measurements were taken 0.66 hour after chemical dosing in a 96-well plate.NVS_ENZ_oCOX1 is one of one assay component(s) measured or calculated from the NVS_ENZ_oCOX1 assay. It is designed to make measurements of enzyme activity, a form of enzyme reporter, as detected with absorbance signals by Colorimetric technology.Data from the assay component NVS_ENZ_oCOX1 was analyzed into 1 assay endpoint. This assay endpoint, NVS_ENZ_oCOX1, was analyzed in the positive analysis fitting direction relative to DMSO as the negative control and baseline of activity. Using a type of enzyme reporter, loss-of-signal activity can be used to understand changes in the enzymatic activity as they relate to the gene PTGS1. Furthermore, this assay endpoint can be referred to as a primary readout, because this assay has produced multiple assay endpoints where this one serves a enzymatic activity function. To generalize the intended target to other relatable targets, this assay endpoint is annotated to the oxidoreductase intended target family, where the subfamily is cyclooxygenase.
Binding assays used specific radioligands (tritiated, iodinated) with non-radioactive competitive displacement ligands in agonist or antagonist protocols (as indicated) and various reference compounds and inhibitors to titrate specific binding to receptors and transporters. Most enzyme assays (CYPs, kinases, phosphatases, proteases, HDACs) used recombinant protein and specific substrates (fluorescence mostly, some colorimetric and radioactive) and inhibitors, followed by a biochemical separation of substrate and product. All assays for the biochemical HTS were initially run in duplicate at a single concentration (10 uM for CYP450 assays and 25 uM for all others). […] Each assay was run with positive and negative controls, and concurrent controls on every plate. The follow-up (secondary) screen tested active chemical-pairs in concentration series, as well as a few additional assays not tested in the primary screen, some selected negative inactives, and several cases re-run in the concentration series for confirmatory purposes.
On to `COc1ccccc1NC(=O)CC(C)=O`, for which the AC50 was 14.6 µM (active).
For the compound `CCCCCCCCCCCCS`, the AC50 is 25 µM (active).
In the case of `C=CCOCC(O)CO` (stereo unspecified), the AC50 is 25 µM (active).
In the case of `Cc1cc(N)n(-c2ccccc2)n1`, the call was inactive.
As for `CC(C)(O)CCc1ccccc1`, the outcome was inactive.
With `CC(=O)CCC=C(C)CCC=C(C)C`, the AC50 was 43.3 µM (active).
For the compound `c1ccc(Sc2ccccc2)cc1`, the result was inactive.
Regarding `Cc1ccc(C(C)(C)O)cc1`, the call was inactive.
With `O=C1OC2(c3ccc(O)cc3Oc3cc(O)ccc32)c2ccccc21`, the AC50 is 18.2 µM (active).
As for `CC(=O)c1ccc(C)cc1`, the call was inactive.
Same read-out and setting: then `CC(O)COCC(C)O` (stereo unspecified), with “inactive”.
